Reference: the supplement of paper PMC6555819

What follows are sequences tested on PPARg:RXRa IVT, anti-PPARg (NR concentration 270 nM, RXRa partner concentration 90 nM) (assay: PBM binding z-score (relative to random genomic background probes); higher = stronger binding; sequences stand for … in GC…GCGATTGACAGCGTAGAATGAAGG).
Method in brief: (§1)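 Binding z-scores were set against random background probes. The data came from custom Agilent 4×180K protein-binding microarrays carrying double-stranded probes with 34-nt variable regions, incubated 1 h with ligand-free nuclear receptor dimers. Partner-specific antibodies detected binding, and scanned fluorescence was regression-normalized.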
TGAATGAGGTTAAAGATCACGGAACGTGGCGTCG was tested, and the PBM binding z-score was 3.53.
For TATACAGGGTCAAAGGCCAGGGTACGAATGTCGA, the PBM binding z-score was 4.98.
CCTTACGGGACACGAGGTTATAGCACGACGAGCG gave a PBM binding z-score of 0.867.
CTACCAAGGTGAACAAGGTCGTTGAATACTATTC showed a PBM binding z-score of 2.79.
With CCGACTGGGACAAGGTTACCATAACGCACAGCCA the PBM binding z-score was 2.07.
Sequence CCTAGTTGGTCAAGTTCACACACGCTATAGGTAC has a PBM binding z-score of 1.82.
ATTAGCAGGCCAAGTTTGGGTCACTCAAACAAAG gave a PBM binding z-score of 1.31.
GATACAGGGTCACGGCCAGAGTACGCGTATTGAT showed a PBM binding z-score of 5.49.
Work on GCTAGCAGGCCATTTGGGTCGCTCAATGACGGGC yielded a PBM binding z-score of 0.26.
TCTAGCAGGCCAGAGGCTCACTCAAGAGGTACGG gave a PBM binding z-score of -0.442.
For ATCGAAAGGTCGAAGCTGAGTATACCCACCCGAA, the PBM binding z-score was 1.14.
Work on CATTCAGGGTCAGCTAGGCCAGAGTAGGGACGGC yielded a PBM binding z-score of 3.11.
TTTGCTAGGTCAGTTGGTCAGCTAACGAGCTGCC was tested, and the PBM binding z-score was 3.87.
Sequence ACAGACAGGTGCTGAAGGTAACTCAGGCTATCAT has a PBM binding z-score of -0.503.
For AGAAGGAGGTTAAGATCAGGGAAACAGAATACAT, the PBM binding z-score was 1.78.
Sequence AGAATGAGGTTAAGATCAGGCAAACAGAATACAT has a PBM binding z-score of 2.81.
CCTACTGGGCCAACGTCATTGATCAGTCAAAGCA showed a PBM binding z-score of 4.
In the case of GCTAGCAGGCCGTTTGGGTCACTCAATGACGGGC, the PBM binding z-score is reported as -0.27.

What follows are sequences tested on PPARg DBDmut:RXRa IVT, anti-PPARg (DBD mutation: PPARg1 K132A/R137A, NR concentration 270 nM, RXRa partner concentration 90 nM) in the same assay as above.
Method in brief: as §1
ACTCGGAGTACAAAGGTCAGAGCTACGCCAGTGA was tested, and the PBM binding z-score was -0.013.
For GCTCGCAGGACAAGGTCAGAGCTTTGTCCGTAGA, the PBM binding z-score was -1.69.
For ATCGAAAGGTCGAAGGTGAGTATCCCCACCCGAA, the PBM binding z-score was 0.338.
Work on GTACCAAGGTGAATAGGTCGTTGAGGAGTAGGCG yielded a PBM binding z-score of -0.447.
CCTACTGGGCCAAAAAGGTCATTGGTGCCGATAA gave a PBM binding z-score of -0.644.
Sequence ACTATTAGTTGAGACGAGGGGAACCGATAGGTTG has a PBM binding z-score of 0.853.
TCAGACAGGTGAAGGTAACTTAGGTACGCAGTCG showed a PBM binding z-score of 0.399.
GCCAGCAGGCCATTTGGGTCACTCAATGACGGGC gave a PBM binding z-score of -0.593.
GCTATTAGTTGAAAGGGCAACTGAATGATTCTCG showed a PBM binding z-score of 0.18.
With TAGCCTAGGTCAAATCGGGCCAGTATACGCTATA the PBM binding z-score was 0.169.
CAAACTAGGTCATCGGAAGGTCAAAGTCCGCATG gave a PBM binding z-score of 2.01.
For GGAACTAGGGCATTCGAGTTGATAGCATGGCGAT, the PBM binding z-score was 0.246.
TCTTGAAGATCAACAGGAGGTTAAGAAAGATCGA was tested, and the PBM binding z-score was 0.0497.
Sequence ACAGACAGGTGAGTGAAGGTATCTCAGCTGGACG has a PBM binding z-score of -0.168.
CAAACTAGGTCAAGCTCAAAGTCGGTTTGTGCCA showed a PBM binding z-score of 4.04.
For AATACAGGGTCATCGTAGCCCAGAGTACGCACAG, the PBM binding z-score was 2.19.
With CCTGCTAGGTCATGGTAAGCTAATCTACAGTATG the PBM binding z-score was 0.752.
With GCTAGCAGGCCATTTGGGTCACTCAGTGACGGGC the PBM binding z-score was -0.601.
TCAGACAGGTGAAGATAACTCAGGTACGCAGTCG was tested, and the PBM binding z-score was 0.555.
For CCAGACAGGTGAGAAGGTAACTTAGCCTCGATTA, the PBM binding z-score was 0.104.
Work on TAGCCTAGGTCATGCGGTCCAGTATAGTGTCGGC yielded a PBM binding z-score of -0.501.
In the case of ACTAGTTGGTCAGCGGAGGTCACACACAATTCGG, the PBM binding z-score is reported as 1.36.
Work on TGAATGAGGTTAAAGATCACGGAACGTGGCGTCG yielded a PBM binding z-score of 0.896.
TATACAGGGTCAAAGGCCAGGGTACGAATGTCGA was tested, and the PBM binding z-score was 2.34.
CCTTACGGGACACGAGGTTATAGCACGACGAGCG showed a PBM binding z-score of 0.559.
CTACCAAGGTGAACAAGGTCGTTGAATACTATTC was tested, and the PBM binding z-score was 0.336.
In the case of CCGACTGGGACAAGGTTACCATAACGCACAGCCA, the PBM binding z-score is reported as -0.366.
Work on CCTAGTTGGTCAAGTTCACACACGCTATAGGTAC yielded a PBM binding z-score of 0.944.
Work on ATTAGCAGGCCAAGTTTGGGTCACTCAAACAAAG yielded a PBM binding z-score of -0.0201.
Sequence GATACAGGGTCACGGCCAGAGTACGCGTATTGAT has a PBM binding z-score of 1.11.
In the case of GCTAGCAGGCCATTTGGGTCGCTCAATGACGGGC, the PBM binding z-score is reported as -1.18.
For TCTAGCAGGCCAGAGGCTCACTCAAGAGGTACGG, the PBM binding z-score was -1.19.
ATCGAAAGGTCGAAGCTGAGTATACCCACCCGAA gave a PBM binding z-score of 0.883.
In the case of CATTCAGGGTCAGCTAGGCCAGAGTAGGGACGGC, the PBM binding z-score is reported as 2.17.
For TTTGCTAGGTCAGTTGGTCAGCTAACGAGCTGCC, the PBM binding z-score was -0.438.
ACAGACAGGTGCTGAAGGTAACTCAGGCTATCAT was tested, and the PBM binding z-score was -0.162.
Work on AGAAGGAGGTTAAGATCAGGGAAACAGAATACAT yielded a PBM binding z-score of 1.73.
AGAATGAGGTTAAGATCAGGCAAACAGAATACAT gave a PBM binding z-score of 0.992.
CCTACTGGGCCAACGTCATTGATCAGTCAAAGCA was tested, and the PBM binding z-score was -0.653.
With GCTAGCAGGCCGTTTGGGTCACTCAATGACGGGC the PBM binding z-score was -1.62.

Each sequence was assayed on PPARg DBDmut IVT, anti-PPARg (DBD mutation: PPARg1 K132A/R137A, NR concentration 270 nM) in the same assay as above.
Method in brief: as §1
ACTCGGAGTACAAAGGTCAGAGCTACGCCAGTGA was tested, and the PBM binding z-score was 0.136.
GCTCGCAGGACAAGGTCAGAGCTTTGTCCGTAGA gave a PBM binding z-score of -1.23.
Sequence ATCGAAAGGTCGAAGGTGAGTATCCCCACCCGAA has a PBM binding z-score of 0.675.
GTACCAAGGTGAATAGGTCGTTGAGGAGTAGGCG was tested, and the PBM binding z-score was -0.52.
In the case of CCTACTGGGCCAAAAAGGTCATTGGTGCCGATAA, the PBM binding z-score is reported as -0.94.
In the case of ACTATTAGTTGAGACGAGGGGAACCGATAGGTTG, the PBM binding z-score is reported as 0.931.
Work on TCAGACAGGTGAAGGTAACTTAGGTACGCAGTCG yielded a PBM binding z-score of 0.159.
Sequence GCCAGCAGGCCATTTGGGTCACTCAATGACGGGC has a PBM binding z-score of -1.66.
Work on GCTATTAGTTGAAAGGGCAACTGAATGATTCTCG yielded a PBM binding z-score of 0.595.
Work on TAGCCTAGGTCAAATCGGGCCAGTATACGCTATA yielded a PBM binding z-score of 0.237.
CAAACTAGGTCATCGGAAGGTCAAAGTCCGCATG gave a PBM binding z-score of 2.98.
Work on GGAACTAGGGCATTCGAGTTGATAGCATGGCGAT yielded a PBM binding z-score of 1.27.
With TCTTGAAGATCAACAGGAGGTTAAGAAAGATCGA the PBM binding z-score was 0.387.
With ACAGACAGGTGAGTGAAGGTATCTCAGCTGGACG the PBM binding z-score was -1.07.
Sequence CAAACTAGGTCAAGCTCAAAGTCGGTTTGTGCCA has a PBM binding z-score of 1.47.
For AATACAGGGTCATCGTAGCCCAGAGTACGCACAG, the PBM binding z-score was 2.43.
In the case of CCTGCTAGGTCATGGTAAGCTAATCTACAGTATG, the PBM binding z-score is reported as 0.561.
GCTAGCAGGCCATTTGGGTCACTCAGTGACGGGC gave a PBM binding z-score of -0.52.
In the case of TCAGACAGGTGAAGATAACTCAGGTACGCAGTCG, the PBM binding z-score is reported as 0.567.
CCAGACAGGTGAGAAGGTAACTTAGCCTCGATTA showed a PBM binding z-score of -0.619.
TAGCCTAGGTCATGCGGTCCAGTATAGTGTCGGC was tested, and the PBM binding z-score was 0.0737.
ACTAGTTGGTCAGCGGAGGTCACACACAATTCGG gave a PBM binding z-score of 0.469.
In the case of TGAATGAGGTTAAAGATCACGGAACGTGGCGTCG, the PBM binding z-score is reported as 0.358.
Work on TATACAGGGTCAAAGGCCAGGGTACGAATGTCGA yielded a PBM binding z-score of 1.6.
For CCTTACGGGACACGAGGTTATAGCACGACGAGCG, the PBM binding z-score was 0.413.
CTACCAAGGTGAACAAGGTCGTTGAATACTATTC was tested, and the PBM binding z-score was 0.338.
Work on CCGACTGGGACAAGGTTACCATAACGCACAGCCA yielded a PBM binding z-score of -0.958.
CCTAGTTGGTCAAGTTCACACACGCTATAGGTAC was tested, and the PBM binding z-score was 1.02.
Work on ATTAGCAGGCCAAGTTTGGGTCACTCAAACAAAG yielded a PBM binding z-score of -0.208.
In the case of GATACAGGGTCACGGCCAGAGTACGCGTATTGAT, the PBM binding z-score is reported as 0.362.
GCTAGCAGGCCATTTGGGTCGCTCAATGACGGGC was tested, and the PBM binding z-score was -1.25.
Work on TCTAGCAGGCCAGAGGCTCACTCAAGAGGTACGG yielded a PBM binding z-score of -2.42.
In the case of ATCGAAAGGTCGAAGCTGAGTATACCCACCCGAA, the PBM binding z-score is reported as -0.0386.
Work on CATTCAGGGTCAGCTAGGCCAGAGTAGGGACGGC yielded a PBM binding z-score of 0.968.
TTTGCTAGGTCAGTTGGTCAGCTAACGAGCTGCC gave a PBM binding z-score of -0.0692.
ACAGACAGGTGCTGAAGGTAACTCAGGCTATCAT was tested, and the PBM binding z-score was 0.258.
AGAAGGAGGTTAAGATCAGGGAAACAGAATACAT showed a PBM binding z-score of 0.272.
Sequence AGAATGAGGTTAAGATCAGGCAAACAGAATACAT has a PBM binding z-score of 0.64.
CCTACTGGGCCAACGTCATTGATCAGTCAAAGCA showed a PBM binding z-score of -0.52.
Work on GCTAGCAGGCCGTTTGGGTCACTCAATGACGGGC yielded a PBM binding z-score of -1.46.
